# Data taken from PubChem BioAssay AID720542 (National Center for Advancing Translational Sciences (NCATS), 2013).
# In all, about 360,000 compounds went through this assay and about 740 (0.21%) were called active. Roughly 2% stayed inconclusive and do not appear here. Calls come from the whole dose curve; as a rule, active = well fitted inhibition curve with a large enough effect; inconclusive = small, poorly fitted or top-dose-only effect; inactive = no such curve, though single readings can be large or run the other way. The list comes from a sample in which actives are over-represented; it also holds similar structures and randomly drawn compounds.
# Test system: Plasmodium falciparum AMA1 (3D7) - RON2 peptide interaction
# Assay: qHTS for Inhibitors of AMA1-RON; Towards Development of Antimalarial Drug Lead: Primary Screen; note: nearly all actives have a fitted effect of over 45% in size;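 for activity change, negative = inhibition: 0% = vehicle wells and -100% = peptide control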
# Conditions: AlphaScreen AMA1-biotinylated RON2 peptide binding; series mostly up to 58.2 µM; activity change, negative = inhibition: at the top concentration
# Excerpt: Plasmodium, the causative agent of malaria, is one of the world's deadliest parasitic diseases. Currently there is no vaccine available and there is widespread resistance to common anti-malarial drugs. This warrants novel, alternative approaches for developing improved therapy. During infection, one such essential interaction is between two parasite proteins, the apical membrane antigen1 (AMA1) that is translocated onto the merozoite surface and the rhoptry neck protein 2 (RON2), which is transferred to the red blood cells (RBC) membrane during invasion (Besteiro et.al., 2009). Recently, the Miller lab has shown that the interaction between AMA1 and RON2 is essential for junction formation of the parasite with the host cell (Srinivasan et.al., 2011). The binding of the RON2 peptide to the hydrophobic pocket in AMA triggers the formation of the moving junction which provides a firm anchor for the parasite to pull itself into the RBC using its actin-myosin motor; an irreversible step that commits the parasite for invasion. Only one AMA1 and RON2 genes exists in Plasmodium and there are no alternate pathways. Moreover, the region corresponding to RON2 peptide is conserved in all P. falciparum isolates for which sequences are available. The key residues in the AMA1 hydrophobic pocket that binds RON2 are also conserved and indicate a functional constraint governing this essential step in invasion since a short RON2 peptide (RON2L) corresponding to the binding region on AMA1 is sufficient to compete with the native RON2 protein and inhibits invasion (Tonkin et.al, 2011). Therefore, developing small molecule inhibitors of this interaction offers a promising target opening a new arena for anti-malarial therapeutics drug design.
# In collaboration with the Miller lab, a quantitative High Throughput Screen using the AlphScreen technology was developed using a recombinant his-tagged AMA1 and a biotinylated RON2 peptide. This fluorescent screen was assayed against the NIH Molecular Libraries Small Molecule Repository (MLSMR). Inhibition of this protein-protein interaction is the desired outcome of this assay. However, due the limitations of this AlphaScreen assay, a large number of artifacts were observed. An AlphaScreen counterscreen was run to identify the true inhibitors, triage compound activity, and weed out false positives.
# NIH Chemical Genomics Center [NCGC]
# NIH Molecular Libraries Probe Centers Network [MLPCN]
# Assay Submitter (PI): Louis Miller, National Institute of Allergy and Infectious Disease (NIAID)
# Two microliters of his-tagged AMA1 3D7 allele protein (final concentration 25 nM) was dispensed into a 1,536-well assay plate. Small molecules and positive control peptides were pin-transferred (23 nL or 46 nL) via Kalypsys pin-tool equipped with a 1,536-pin array, resulting in final compound and peptide concentration ranges of 91.5 nM - 57.2 µM, and 15.6 nM - 2.00 µM, respectively. Unlabeled RON2 peptide or R1 peptide ([…]) that specifically binds the 3D7 AMA1 was used as a positive control that inhibited the binding of RON2L to AMA1. After 15 minutes incubation, 1 uL of biotinylated RON2 peptide (final concentration 25 nM) or buffer were dispensed and the assay plate was incubated for an additional 30 minutes at room temperature and protected from light. This was followed by an addition of 1 uL mixture of donor and acceptor beads (10 ug/mL final concentrations for each). The plates were incubated for 30 min at room temperature and read using the EnVision(R) plate reader (PerkinElmer). Maximum inhibition response was normalized to the positive control signal while no inhibition response was normalized to the DMSO treated wells.
# Potency is the fitted concentration of half-maximal effect.
SMILES,"activity change, negative = inhibition",Potency
CCOc1cc(C(=O)N(Cc2ccccc2)c2ccc(C)cc2)ccc1OCC(=O)N1CCOCC1,6.38% (inactive),
O=C(CC[C@H]1O[C@@H](n2ccc(=O)[nH]c2=O)[C@H](O)[C@@H]1O)N[C@H](Cc1ccccc1)C(=O)NCCCN1CCCC1=O,0% (inactive),
C=C1C2C[C@H](O)C(C)(C)[C@@]2(O)[C@H](O)C[C@]23C[C@@](C)(O)[C@H](CC[C@H]12)[C@H]3O (some centres not stated),6.34% (inactive),
O=S1(=O)CCN(Cc2ccccc2Cl)CC1,-14% (inactive),
O=C(Nc1cccc(S(=O)(=O)NC2=NCCC2)c1)C1CCCCC1,16.3% (inactive),
COc1ccc(C(C#N)=C2C=CC(=NO)c3ccccc32)cc1,,12.6 µM (active)
CN(C)/C=C(/C(=O)c1ccc(Cl)c(Cl)c1)c1nnnn1-c1ccccc1,25.1% (inactive),
COCCCNC(=O)c1c(F)c(F)c(F)c(F)c1F,2.58% (inactive),
CCCCC(=O)NNC(=S)NC(=O)C(c1ccccc1)c1ccccc1,45.2% (inactive),
CC(C)NC(=O)NCCCCCCS(C)=O (configuration not stated),-0.738% (inactive),
COc1ccc(C(CNC(=O)c2ccc(OCc3cscn3)cc2)N2CCCC2)cc1 (configuration not stated),-4.79% (inactive),
COc1cc(Cl)c(C)cc1NC(=O)CSc1nnc(CN2CCCC2)o1,75.1% (inactive),
CN(C)/C=C(/C(=O)c1ccc(F)cc1)S(=O)(=O)c1ccc(F)cc1,-2.22% (inactive),
CCOc1ccc(NC(=O)CN(C)C(=O)c2cccc(S(=O)(=O)N3CCCC3)c2)cc1OCC,5.03% (inactive),
O=C1/C(=C\c2cccnc2)CN(Cc2ccccc2)C/C1=C\c1cccnc1,-12.8% (inactive),
NC(=S)Nc1c(Cl)cccc1Cl,-3.62% (inactive),
CC(C)CC(=O)N1CCN(Cc2ccccc2Br)CC1,,20 µM (active)
COc1nc(N(C)C)nc(N2CC(=O)N(CCNS(=O)(=O)c3ccc(C)cc3)C2=N)n1,4.54% (inactive),
Cc1ccc(CN2CC(C(=O)N3CCN(S(=O)(=O)c4ccccc4)CC3)CC2=O)cc1 (configuration not stated),2.11% (inactive),
O=C(c1ccc(Br)o1)N(c1ccccn1)C1CCCCC1,-23.6% (inactive),
CCc1ccc(S(=O)(=O)Nc2cc3c(cc2N2CCCCC2)n(C)c(=O)c(=O)n3C)cc1,-3.11% (inactive),
CC(C)NC(=S)NN=C1CCCCCCCCCCC1,25.2% (inactive),
